Data taken from PubChem BioAssay AID2280 (The Scripps Research Institute Molecular Screening Center, 2010).
In all, about 320,000 compounds went through this assay and about 1,400 (0.44%) were called active. The sample holds actives, similar compounds and a random draw of the others, so the mix is not that of the screen.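 How the source made its calls: active means percent inhibition above a per-plate cutoff, the plate mean of test compounds plus 3 SD (cut at about 30% in these data); inactive means the rest.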

The compounds below were run against Female germline-specific tumor suppressor gld-1 (Caenorhabditis elegans) (UniProt Q17339) (assay: small molecules blocking C. elegans GLD-1 RNA recognition – biochemical, fluorescence polarization, primary screen (AID 2280;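 further: 0% = DMSO wells with GLD-1 and probe and 100% = wells lacking GLD-1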)). Conditions: purified GLD-1 + fluorescein TGE RNA, at 5.96 µM, active compounds read high.
Sequence of Female germline-specific tumor suppressor gld-1 (Caenorhabditis elegans) (Q17339 whole entry, looked up): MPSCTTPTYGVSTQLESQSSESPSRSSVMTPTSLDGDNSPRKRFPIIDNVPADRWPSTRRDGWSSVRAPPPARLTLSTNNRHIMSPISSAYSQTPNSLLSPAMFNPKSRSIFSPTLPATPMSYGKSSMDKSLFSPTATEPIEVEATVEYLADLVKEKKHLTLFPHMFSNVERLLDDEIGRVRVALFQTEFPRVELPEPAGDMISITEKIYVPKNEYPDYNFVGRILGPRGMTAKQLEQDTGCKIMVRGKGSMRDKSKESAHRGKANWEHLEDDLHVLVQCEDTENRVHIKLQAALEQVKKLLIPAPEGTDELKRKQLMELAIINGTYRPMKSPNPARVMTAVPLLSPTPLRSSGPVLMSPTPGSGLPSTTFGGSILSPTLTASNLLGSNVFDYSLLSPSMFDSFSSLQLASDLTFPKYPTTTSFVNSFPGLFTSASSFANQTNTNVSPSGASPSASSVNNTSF
In the case of `Cc1ccc(C)c(S(=O)(=O)N2CCN(C(=O)Nc3ccccc3)CC2)c1`, the inhibition is reported as 34.2% (active). With `CC(=O)Nc1nc2ccccc2n1Cc1ccc(C)cc1` the inhibition was 0.42% (inactive). With `Cc1cc2ccccc2n1CCNC(=O)COc1ccc2ccccc2c1` the inhibition was 7.21% (inactive). With `O=C(O)CCn1c(Cc2ccccc2)nc2ccccc21` the inhibition was -2.47% (inactive). `CCCCc1ccc(S(N)(=O)=O)cc1` was tested, and the inhibition was 6.14% (inactive). `O=C(NCC(c1cccs1)N1CCOCC1)c1cc(Cl)ccc1[N+](=O)[O-]` (stereo not given) was tested, and the inhibition was 1.88% (inactive). For `O=c1cc(CO)oc(C(Nc2cccc(C(F)(F)F)c2)c2ccccn2)c1O` (stereo not given), the inhibition was 75.6% (active). In the case of `COc1ccc2c(CC(=O)N3CCc4cc(OC)c(OC)cc4C3)coc2c1`, the inhibition is reported as 5.21% (inactive). With `CC(C)n1cnc2c(NCc3ccccc3)cc(OCC3CCN(C)CC3)cc21` the inhibition was -21.3% (inactive). For `O=S(=O)(NCc1cccnc1)c1ccc(Br)s1`, the inhibition was 2.39% (inactive). In the case of `O=C(NCCN1CCOCC1)[C@H](Cc1ccccc1)N1C(=O)c2ccccc2C1=O`, the inhibition is reported as 5.89% (inactive). In the case of `CC1(C)CCc2nc(SCc3ccccc3)c(C#N)cc2C1`, the inhibition is reported as 6.74% (inactive). With `CCOc1ccc(NC(=O)CSc2ncnc3c2sc2ccccc23)cc1` the inhibition was 7.48% (inactive). `Oc1[nH]c2ccc(Br)cc2c1N=Nc1nn[nH]n1` was tested, and the inhibition was 9.48% (inactive). For `Cc1ccc(/C=N/NC(=O)COc2ccccc2-c2ccccc2)cc1`, the inhibition was 52.5% (active). In the case of `Cn1nc(-c2ccccc2)c(CSc2cccc(Cl)c2)c1Cl`, the inhibition is reported as 3.82% (inactive). With `CC(C)(C)NC(=O)CN1CCC(NC(=O)C23CC4CC(CC(C4)C2)C3)CC1` the inhibition was -2.46% (inactive). `CSc1ccc(S(=O)(=O)Nc2cccc(F)c2)cc1` was tested, and the inhibition was 11.1% (inactive). With `COC1=C(N2CCOCC2)C(=O)c2ccccc2C1=O` the inhibition was 5.26% (inactive). `Cc1cccc(-n2ncc3c(=O)[nH]c(SCC(=O)Nc4cc(C)on4)nc32)c1` was tested, and the inhibition was 2.41% (inactive). `O=C1CCC(=O)N(c2ccccc2)N1` was tested, and the inhibition was 3.62% (inactive). In the case of `C1=C(N2CCOCC2)/C(=C/c2nc3ccccc3[nH]2)CC1`, the inhibition is reported as 72.7% (active). `CN(c1ccccc1)S(=O)(=O)c1ccc2[nH]c(=O)[nH]c2c1` was tested, and the inhibition was -0.63% (inactive). `CC1(C)Cc2c(C#N)c(SCc3nc4ccccc4[nH]3)nc(N3CCOCC3)c2CO1` was tested, and the inhibition was -7.37% (inactive). For `Cc1ccc(C(=O)NCC(=O)OCC(=O)Nc2cccc(S(=O)(=O)N3CCCC3)c2)cc1C`, the inhibition was 7.23% (inactive). For `O=c1[nH]c(=O)c2nc3ccccc3nc2[nH]1`, the inhibition was 48.7% (active). For `N#CCCN(C(=O)COC(=O)c1ccc2c(c1)OCCO2)c1ccccc1`, the inhibition was 0.3% (inactive). In the case of `COc1ccc(C2C=C(c3ccc(Br)cc3)Nc3nc(NS(C)(=O)=O)nn32)cc1` (stereo not given), the inhibition is reported as 155% (active). In the case of `COc1ccc(Cl)cc1NC(=O)COC(=O)c1ccc(Br)o1`, the inhibition is reported as -3.63% (inactive). In the case of `COC(=O)c1cc(CNC(=O)CC(C)c2ccccc2)ccc1OC` (stereo not given), the inhibition is reported as 31.6% (active). `CCC(CO)Oc1cc(NCc2ccccc2)c2ncn(C3CCCC3)c2c1` (stereo not given) was tested, and the inhibition was 5.5% (inactive). `COc1ccc(OC)c(NC(=O)N[C@H](Cc2ccccc2)C(=O)NN)c1` was tested, and the inhibition was 6.48% (inactive). With `Cc1ccc(S(=O)(=O)N2CCC3(CC2)OCCO3)c(C)c1` the inhibition was -2.29% (inactive). For `NC(=O)c1ccc(-c2csnn2)cc1`, the inhibition was -0.25% (inactive). In the case of `N#C/C(=C(\O)CCl)c1nnc2n1CCCCC2`, the inhibition is reported as -10.3% (inactive). `CC(C)(C)C(=O)CSc1ccc(S(=O)(=O)N2CCCC2)cn1` was tested, and the inhibition was 4.63% (inactive). `CS(=O)(=O)N1CCN(C(=O)CSc2ccccc2)CC1` was tested, and the inhibition was 2.68% (inactive). `CC1OC2C(OC1C)N(S(C)(=O)=O)CCN2S(C)(=O)=O` (stereo not given) was tested, and the inhibition was 3.56% (inactive). For `C=CCC(NC(=O)Cc1ccccc1)C(=O)NCCC` (stereo not given), the inhibition was -2.12% (inactive). In the case of `CCN1CCC2(CCN(Cc3cn[nH]c3-c3ccc(OC)c(F)c3)C2)C1` (stereo not given), the inhibition is reported as 6.39% (inactive). In the case of `Cc1oc2c(c1C(=O)N1CCOCC1)C(=O)c1ccccc1C2=O`, the inhibition is reported as -4.37% (inactive). `FC(F)(F)c1cccc(Nc2ncnc3ccccc23)c1` was tested, and the inhibition was 8.73% (inactive). In the case of `CCCn1c(C(C)Nc2nc(-c3ccc(C)cc3)cs2)nc2cc(Cl)c(N3CCCCC3)cc21` (stereo not given), the inhibition is reported as 2.12% (inactive). With `COc1ccc(Cc2nnc(N/N=C/c3ccccc3O)[nH]c2=O)cc1OC` the inhibition was 2.1% (inactive). In the case of `COc1ccc(-c2nc(CS(=O)CC(=O)NCc3ccccn3)c(C)o2)cc1` (stereo not given), the inhibition is reported as 81.7% (active). In the case of `CC1CN(C(=O)CCC(=O)NCCCN2CCC(Cc3ccccc3)CC2)c2cc(Cl)ccc2O1` (stereo not given), the inhibition is reported as 5.77% (inactive). In the case of `COc1ccc2[nH]c(C)c(CCN(Cc3cccs3)C(=S)Nc3ccccc3OC)c2c1`, the inhibition is reported as 50% (active). With `CC[C@]1(O)C[C@@H]2CN(CCc3c([nH]c4ccccc34)[C@@](C(=O)OC)(c3cc4c(cc3OC)N(C)[C@H]3[C@@](O)(C(=O)OC)[C@H](OC(C)=O)[C@]5(CC)C=CCN6CC[C@]43[C@@H]65)C2)C1` the inhibition was 35.9% (active). `CNS(=O)(=O)c1ccc(NC(=O)C2CC(=O)N(c3ccc(Cl)cc3)C2)cc1` (stereo not given) was tested, and the inhibition was 1.34% (inactive). `N#C/C(=C\c1ccccc1C(F)(F)F)C(=O)Nc1ccccc1F` was tested, and the inhibition was 0.78% (inactive). For `COc1ccc(NS(=O)(=O)c2ccc(F)cc2F)cn1`, the inhibition was -1.42% (inactive). `CNC(=O)c1[nH]cnc1C(=O)N[C@@H](CC(C)C)C(=O)OCc1ccccc1` was tested, and the inhibition was 10.1% (inactive). In the case of `CNC(=S)NNC(=O)c1oc2nc(-c3ccccc3)cc(-c3ccco3)c2c1N`, the inhibition is reported as 38.9% (active). `O=c1[nH]cccc1-c1nc2ccccc2n1Cc1ccc(Cl)cc1` was tested, and the inhibition was 45% (active). `O=C(Nc1ccccc1C(=O)O)c1ccc(N2C(=O)C3CC=CCC3C2=O)cc1` (stereo not given) was tested, and the inhibition was 3.32% (inactive).
